In PubChem BioAssay (NCI):
The panel holds about 83,000 compounds, 20% with a hit somewhere; the sample as a whole holds those more often.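 Each cell line was grown in a 96-well plate and treated with one concentration of compound for 48 hours. Values below 10 were considered active.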 A number with no mark means an inactive call. Active and inactive are the calls of the source.

Each compound was assayed on UACC-62 melanoma (assay: NCI-60 one-dose screen, 48 h (100 = growth as untreated, 0 = no growth, -100 = all killed)). Settings: 10 µM unless noted.
With `Cn1c(/C(C#N)=C/c2ccc3ccccc3c2)cc2ccccc21` the growth was 18.7%.
`Cn1cc(-c2nc(-c3c[nH]c4ncccc34)cs2)c2cc(F)ccc21` was tested, and the growth was 47.6%.
In the case of `CC(=O)N1N=C(c2ccc(C)cc2)CC1c1ccc(Oc2ccc(Br)cc2)cc1` (stereo not given), the growth is reported as 64.4%.
For `NC1=NN=C2N(N)C(=O)c3cnn(-c4ccccc4)c3N2c2nc(-c3ccccc3)cc(-c3ccccc3)c21`, the growth was 82.9%.
With `Fc1ccc2nc(-c3cc(-c4ccc5c(c4)OCO5)n[nH]3)[nH]c2c1` the growth was 53.7%.
For `CN(C)c1ccc(-c2ccc(-c3ccc(C(=N)N)c(F)c3)s2)cc1`, the growth was -93.3% (active).
For `Cc1c(C)c2c(c(C)c1NC(=O)CCCCCCC(=O)O)CCC(C)(CCCC(C)CCCC(C)CCCC(C)C)O2` (stereo not given), the growth was 89.1%.
`Cc1cc(C)nc(NC(N)=NCCc2ccccc2)n1` was tested, and the growth was 38%.
`C=C(C)[C@@H]1CC[C@]2(C(=O)O)CC[C@]3(C)[C@H](CC[C@@H]4[C@@]5(C)C/C(=C/c6ccc(OC)cc6)C(=O)C(C)(C)[C@@H]5CC[C@]43C)[C@@H]12` showed a growth of 17.1%.
For `COc1ccc2[nH]cc(-c3nc(-c4c[nH]c5ncccc45)cs3)c2c1`, the growth was 50.4%.
Compound `CCc1ccc(-c2ccc(Nc3ccccc3)nn2)cc1S(N)(=O)=O` has a growth of 81.1%.
With `Cn1cccc1/C=C1/SC(=S)N(CCc2ccc(O)cc2)C1=O` the growth was 24.9%.
For `CN1CCN(CCOc2ccc(-c3cnc4c(-c5ccccc5F)cnn4c3)cc2)CC1`, the growth was -10.7% (active).
With `O=c1c(CNc2ccc(S(=O)(=O)Nc3ncccn3)cc2)coc2ccccc12` the growth was 89.8%.
For `Cc1ccc(-c2nc([P+](c3ccccc3)(c3ccccc3)c3ccccc3)c(N3CCOCC3)o2)cc1`, the growth was -29.4% (active).
Compound `O=C1OC(c2ccc(Cl)c(Cl)c2)=C/C1=C/c1cccc([N+](=O)[O-])c1` has a growth of 88.7%.
With `COc1ccccc1-n1cnc(N)c1C(=O)c1cc(OC)c(OC)c(OC)c1` the growth was 29.1%.
In the case of `COc1ccc2c(c1)C/C(=C\c1cc(-c3ccc4c(c3)OCO4)n[nH]1)C2=O`, the growth is reported as 90.3%.
In the case of `CN(C)CCCC1(c2ccc(F)cc2)OCc2cc(-c3ccc(C(F)(F)F)nc3)ccc21` (stereo not given), the growth is reported as 86.1%.
`O=c1c(CNc2ccc(S(=O)(=O)Nc3nccs3)cc2)coc2ccccc12` showed a growth of 97.9%.
In the case of `Cc1ccc2c(c1)c(-c1nc(-c3c[nH]c4ncccc34)cs1)cn2C`, the growth is reported as 94.5%.
With `CC1(C)C(=O)/C(=C\c2ccco2)C[C@]2(C)[C@H]3CC[C@@H]4[C@@H](C(=O)/C=C/c5ccco5)CC[C@@]4(C)[C@]3(C)CC[C@@H]12` the growth was 12.5%.
With `Cc1ccc(-c2nc([P+](c3ccccc3)(c3ccccc3)c3ccccc3)c(N3C[C@H]4C[C@H](C3)c3cccc(=O)n3C4)o2)cc1` the growth was 54.5%.
`C=C(C)[C@@H]1CC[C@]2(CN)CC[C@]3(C)[C@H](CC[C@@H]4[C@@]5(C)CCC(=O)NC(C)(C)[C@@H]5CC[C@]43C)[C@@H]12` gave a growth of 82.5%.
In the case of `Nc1c(Cl)cc(N=Nc2ccccc2)cc1Cl`, the growth is reported as 57.5%.
`CC(=O)O[C@H]1CC[C@]2(C)[C@H]3C(=O)C=C4[C@@H]5C[C@](C)(C(=O)N6CCCNCC6)CC[C@]5(C)CC[C@@]4(C)[C@]3(C)CC[C@H]2C1(C)C` showed a growth of 13.7%.
Work on `CCCCCC1CCCCN1C(=O)OCC` (stereo not given) yielded a growth of 105%.
`Cn1cc(-c2nc(-c3c[nH]c4ncccc34)cs2)c2cc(Br)ccc21` showed a growth of 80.5%.
For `O=C(N/N=C\c1ccccc1O)C1CC1`, the growth was 102%.
In the case of `COc1ccc(OCC(CO)N2CCN(c3ccccc3)CC2)cc1` (stereo not given), the growth is reported as 97.2%.
`Cn1cc(-c2nc(-c3c[nH]c4ncccc34)cs2)c2ccccc21` gave a growth of 84.6%.
`CC1(C)CC[C@]2(C(=O)Nc3ccccn3)CC[C@]3(C)C(=CC[C@@H]4[C@@]5(C)C/C(=C/c6ccncc6)C(=O)C(C)(C)[C@@H]5CC[C@]43C)[C@@H]2C1` was tested, and the growth was 23.9%.
`C=C(C)[C@@H]1CC[C@]2(C(=O)O)CC[C@]3(C)[C@H](CC[C@@H]4[C@@]5(C)C/C(=C/c6cccc(I)c6)C(=O)C(C)(C)[C@@H]5CC[C@]43C)[C@@H]12` showed a growth of 30.9%.
For `Oc1cccc2oc(=S)[nH]c12`, the growth was 101%.
In the case of `CC(=O)O[C@H]1CC[C@@]2(C)C(=CC[C@@H]3[C@@H]2CC[C@]2(C)C(=O)N(O)C(=O)C[C@@H]32)C1`, the growth is reported as 100%.
